Experimental data: PubChem BioAssay (Tox21)
A number with no mark means an inactive call. Records with an inconclusive call do not appear. A call without a number means that no potency is given here. The source made the active and inactive calls. Calls come from the whole dose curve; as a rule, active = well fitted curve in the direction sought with a large enough effect in the repeat runs; inconclusive = weak or mixed curves; inactive = no such curve, though single readings can be large; an effect the other way counts as inactive or inconclusive.

Key:
[1] = qHTS RealTime-Glo MT Cell Viability Assay in HEK293 cells - 0 hour (AID 1224880); note: top concentration of the series differs between compounds; nearly all actives have a fitted effect of over 45% in size
Procedure, shortened: (§1)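 Real-time viability in HEK293: signal arises when living cells convert a prosubstrate for NanoLuc in the medium, so luminescence tracks viable cell number. Compound (23 nL, DMSO) added 5 h post-seeding; kinetic reads at 0–40 h, 37 C.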

[2] = A CellTox Green Cytotoxicity Assay to monitor cytotoxicity in HEK293 cells - 32 hour (AID 1224881); note: nearly all actives have a fitted effect of over 40% in size; note: potency is the fitted concentration of half-maximal effect
Procedure, shortened: (§2)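 Cells (HEK293, 600/well) and dye reagent are dispensed together. After 5 h at 37 C, 23 nL compound is pinned in. Plates stay at 37 C for 40 h with fluorescence read at 0h, 8h, 16h, 24h, 32h and 40h.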

[3] = A CellTox Green Cytotoxicity Assay to monitor cytotoxicity in HepG2 cells - 0 hour (AID 1224882); note: nearly all actives have a fitted effect of over 35% in size; note: potency is the fitted concentration of half-maximal effect
Procedure, shortened: (§3)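 Cells and non-lytic dye reagent are dispensed together (600 HepG2 cells/well) and incubated 5 h before DMSO compound transfer. Kinetic fluorescence is then recorded in the same wells during 40 h at 37 C.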

[4] = A CellTox Green Cytotoxicity Assay to monitor cytotoxicity in HepG2 cells - 32 hour (AID 1224883); note: nearly all actives have a fitted effect of over 50% in size; note: potency is the fitted concentration of half-maximal effect
Procedure, shortened: as §3

[5] = A CellTox Green Cytotoxicity Assay to monitor cytotoxicity in HEK293 cells - 8 hour (AID 1224884); note: nearly all actives have a fitted effect of over 35% in size; note: potency is the fitted concentration of half-maximal effect
Procedure, shortened: as §2

[6] = qHTS RealTime-Glo MT Cell Viability Assay in HepG2 cells - 16 hour (AID 1224885); note: nearly all actives have a fitted effect of over 50% in size
Procedure, shortened: (§4)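 Viability was tracked continuously by NanoLuc luminescence from prosubstrate reduced by living HepG2 cells, at successive time points over 40 h of compound exposure. Cells with reagent were preincubated 5 h at 37 °C before compound addition.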

[7] = qHTS RealTime-Glo MT Cell Viability Assay in HEK293 cells - 24 hour (AID 1224886); note: top concentration of the series differs between compounds; nearly all actives have a fitted effect of over 50% in size
Procedure, shortened: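 Viability tracked continuously by luminescence as live cells reduce a prosubstrate for NanoLuc; HEK293 cells preincubated 5 h, compound-treated at 37 C, and read at 0, 8, 16, 24, 32 and 40 h.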

[8] = qHTS RealTime-Glo MT Cell Viability Assay in HEK293 cells - 8 hour (AID 1224887); note: top concentration of the series differs between compounds; nearly all actives have a fitted effect of over 50% in size
Procedure, shortened: as §1

[9] = A CellTox Green Cytotoxicity Assay to monitor cytotoxicity in HEK293 cells - 16 hour (AID 1224888); note: nearly all actives have a fitted effect of over 35% in size; note: potency is the fitted concentration of half-maximal effect
Procedure, shortened: as §2

[10] = qHTS RealTime-Glo MT Cell Viability Assay in HepG2 cells - 0 hour (AID 1224889); note: nearly all actives have a fitted effect of over 50% in size
Procedure, shortened: as §4

CC(C=O)Cc1ccc(C(C)C)cc1 (configuration not stated)
outcome [1]: inactive
Potency [2]: inactive
Potency [3]: inactive
Potency [4]: inactive
Potency [5]: inactive
outcome [6]: inactive
Potency [7]: inactive
Potency [8]: inactive
Potency [9]: inactive
Potency [10]: inactive

Nc1cc(C(Cl)=C(Cl)Cl)c(S(N)(=O)=O)cc1S(N)(=O)=O
outcome [1]: inactive
Potency [2]: inactive
Potency [3]: inactive
Potency [4]: inactive
Potency [5]: inactive
outcome [6]: inactive
Potency [7]: inactive
Potency [8]: inactive
Potency [9]: inactive
Potency [10]: inactive

CC(C)COC(=O)C(C)C
outcome [1]: inactive
Potency [2]: inactive
Potency [3]: inactive
Potency [4]: inactive
Potency [5]: inactive
outcome [6]: inactive
Potency [7]: inactive
Potency [8]: inactive
Potency [9]: inactive
Potency [10]: inactive

O=C(O)c1cccc(C(=O)O)n1
outcome [1]: inactive
Potency [2]: inactive
Potency [3]: inactive
Potency [4]: inactive
Potency [5]: inactive
outcome [6]: inactive
Potency [7]: inactive
Potency [8]: inactive
Potency [9]: inactive
Potency [10]: inactive

O=C(O)c1ccccc1-c1ccc(C(F)(F)F)cc1
outcome [1]: inactive
Potency [2]: inactive
Potency [3]: inactive
Potency [4]: inactive
Potency [5]: inactive
outcome [6]: inactive
Potency [7]: inactive
Potency [8]: inactive
Potency [9]: inactive
Potency [10]: inactive

CC(C)(O)Cc1ccccc1
outcome [1]: inactive
Potency [2]: inactive
Potency [3]: inactive
Potency [4]: inactive
Potency [5]: inactive
outcome [6]: inactive
Potency [8]: inactive
Potency [9]: inactive
Potency [10]: inactive

Nc1ccc2cc(S(=O)(=O)O)ccc2c1
outcome [1]: inactive
Potency [2]: inactive
Potency [3]: inactive
Potency [4]: inactive
Potency [5]: inactive
outcome [6]: inactive
Potency [7]: inactive
Potency [8]: inactive
Potency [9]: inactive
Potency [10]: inactive

CC(=O)c1ccc(C)cc1
outcome [1]: inactive
Potency [2]: inactive
Potency [3]: inactive
Potency [4]: inactive
Potency [5]: inactive
outcome [6]: inactive
Potency [7]: inactive
Potency [8]: inactive
Potency [9]: inactive
Potency [10]: inactive

CC/C=C\C#N
outcome [1]: inactive
Potency [2]: inactive
Potency [3]: inactive
Potency [4]: inactive
Potency [5]: inactive
outcome [6]: inactive
Potency [7]: inactive
Potency [8]: inactive
Potency [9]: inactive
Potency [10]: inactive

CCc1cc(S(=O)(=O)O)c2cc(C(C)C)cccc1-2
outcome [1]: inactive
Potency [2]: inactive
Potency [3]: inactive
Potency [4]: inactive
Potency [5]: inactive
outcome [6]: inactive
Potency [7]: inactive
Potency [8]: inactive
Potency [9]: inactive
Potency [10]: inactive

NC(=O)c1c(Cl)cccc1Cl
outcome [1]: inactive
Potency [2]: inactive
Potency [3]: inactive
Potency [4]: inactive
Potency [5]: inactive
outcome [6]: inactive
Potency [7]: inactive
Potency [8]: inactive
Potency [9]: inactive
Potency [10]: inactive

Nc1ccn(C2CO[C@H](CO)O2)c(=O)n1 (some centres not stated)
outcome [1]: inactive
Potency [2]: 19 µM (active)
Potency [3]: 26.8 µM (active)
Potency [4]: 5.35 µM (active)
Potency [5]: 16.9 µM (active)
outcome [6]: inactive
Potency [7]: inactive
Potency [8]: inactive
Potency [9]: 19 µM (active)
Potency [10]: inactive

CCCOCC(C)OCC(C)O (configuration not stated)
outcome [1]: inactive
Potency [2]: inactive
Potency [3]: inactive
Potency [4]: inactive
Potency [5]: inactive
outcome [6]: inactive
Potency [7]: inactive
Potency [8]: inactive
Potency [9]: inactive
Potency [10]: inactive

C=CC(=O)N1CCOCC1
outcome [1]: inactive
Potency [2]: inactive
Potency [3]: inactive
Potency [4]: inactive
Potency [5]: inactive
outcome [6]: inactive
Potency [7]: inactive
Potency [8]: inactive
Potency [9]: inactive
Potency [10]: inactive

C=C(C)C(=O)OCCCCCCCCCCCCCCCCCC
activity change, negative = cytotoxicity [1]: 4.5% [at 15.8 µM]
cytotoxicity increase [2]: 3.44% [at 15.8 µM]
cytotoxicity [3]: 0.514% [at 15.8 µM]
cytotoxicity increase [4]: -0.434% [at 15.8 µM]
cytotoxicity increase [5]: -3.54% [at 15.8 µM]
activity change, negative = cytotoxic [6]: 0.444% [at 15.8 µM]
activity change, negative = cytotoxicity [7]: 11.4% [at 15.8 µM]
activity change, negative = cytotoxicity [8]: 4.13% [at 15.8 µM]
activity change [9]: 0.239% [at 15.8 µM, hits give high values]
activity change, negative = cytotoxicity [10]: -1.29% [at 15.8 µM]

Nc1nc(F)nc2c1ncn2[C@@H]1O[C@H](CO)[C@@H](O)[C@@H]1O
outcome [1]: inactive
Potency [2]: inactive
Potency [3]: inactive
Potency [4]: inactive
Potency [5]: inactive
outcome [6]: inactive
Potency [7]: inactive
Potency [8]: inactive
Potency [9]: inactive
Potency [10]: inactive

CC(C)(C)C(=O)/C=C/c1ccc(Cl)cc1
outcome [1]: inactive
Potency [2]: inactive
Potency [3]: inactive
Potency [4]: inactive
Potency [5]: inactive
outcome [6]: inactive
Potency [7]: inactive
Potency [8]: inactive
Potency [9]: inactive
Potency [10]: inactive

Cn1ccc2cc3c(cc21)CCN3C(=O)Nc1cccnc1
activity change, negative = cytotoxicity [1]: -0.254% [at 15.8 µM]
cytotoxicity increase [2]: 1.72% [at 15.8 µM]
cytotoxicity [3]: -1.51% [at 15.8 µM]
cytotoxicity increase [4]: -9.84% [at 15.8 µM]
cytotoxicity increase [5]: -5.84% [at 15.8 µM]
activity change, negative = cytotoxic [6]: -4.07% [at 15.8 µM]
activity change, negative = cytotoxicity [7]: -8.85% [at 15.8 µM]
activity change, negative = cytotoxicity [8]: -3.76% [at 15.8 µM]
activity change [9]: -2.95% [at 15.8 µM, hits give high values]
activity change, negative = cytotoxicity [10]: -0.377% [at 15.8 µM]

c1ccc(SCCSc2ccccc2)cc1
outcome [1]: inactive
Potency [2]: inactive
Potency [3]: inactive
Potency [4]: inactive
Potency [5]: inactive
outcome [6]: inactive
Potency [7]: inactive
Potency [8]: inactive
Potency [9]: inactive
Potency [10]: inactive

N[C@@H](CS)C(=O)O
outcome [1]: inactive
Potency [2]: inactive
Potency [3]: inactive
Potency [4]: inactive
Potency [5]: inactive
outcome [6]: inactive
Potency [7]: inactive
Potency [8]: inactive
Potency [9]: inactive
Potency [10]: inactive

Cc1ccc(Nc2ccc(O)c3c2C(=O)c2ccccc2C3=O)cc1
outcome [1]: inactive
Potency [2]: inactive
Potency [3]: inactive
Potency [4]: inactive
Potency [5]: inactive
outcome [6]: inactive
Potency [7]: inactive
Potency [8]: inactive
Potency [9]: inactive
Potency [10]: inactive

CCCCCCCCCCCCCCCCCC(=O)OCCCCCCCCCCCCCC(C)C
outcome [1]: inactive
Potency [2]: inactive
Potency [3]: inactive
Potency [4]: inactive
Potency [5]: inactive
outcome [6]: inactive
Potency [7]: inactive
Potency [8]: inactive
Potency [9]: inactive
Potency [10]: inactive

Cc1c(C)n(CCN(C)C)c2ccc(C(=O)OCCN(C)C)cc12
outcome [1]: inactive
Potency [2]: inactive
Potency [3]: inactive
Potency [4]: inactive
Potency [5]: inactive
outcome [6]: inactive
Potency [8]: inactive
Potency [9]: inactive
